Measured potencies and affinities stand elsewhere. Activity calls are given as the source filed them.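 The calls were made as follows: active = compounds lowering Shn3 expression whose fitted half-maximal concentration is at most twice the top valid dose; inconclusive = flat partial decrease or an invalid curve fit; inactive = the rest.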
Assay: Shn3 transcript knock-down in Clone20 cells – cell-based, qPCR, cherry-pick, dose response (AID 743415)

SMILES | outcome
COC(=O)C1=C(c2ccc(OCc3ccccc3)cc2)C[C@@H]2CC[C@H]1N2C(=O)NCCCCc1ccccc1 | inactive
O=c1[nH]c2ccccc2n1C1CCN(C(CCc2ccccc2)c2nnnn2Cc2ccccc2)CC1 (configuration not stated) | inactive

Reference: PubChem BioAssay AID743415 (Broad Institute, 2014)
